The values below come from paper PMC12820563, “FoxP3 forms a head-to-head dimer in vivo and stabilizes its multimerization on adjacent microsatellites”.

In all, about 16,000 sequences were measured (“rpm ratio (pull-down/input)”: median about 0.94, highest 2% from about 1.7 on). The list comes from a sample in which the highest values are over-represented; it also holds similar and randomly drawn sequences.

The assay has as its target T1, MBP-FoxP1dN (Mus musculus, UniProt P58462 326-579).
T1 sequence: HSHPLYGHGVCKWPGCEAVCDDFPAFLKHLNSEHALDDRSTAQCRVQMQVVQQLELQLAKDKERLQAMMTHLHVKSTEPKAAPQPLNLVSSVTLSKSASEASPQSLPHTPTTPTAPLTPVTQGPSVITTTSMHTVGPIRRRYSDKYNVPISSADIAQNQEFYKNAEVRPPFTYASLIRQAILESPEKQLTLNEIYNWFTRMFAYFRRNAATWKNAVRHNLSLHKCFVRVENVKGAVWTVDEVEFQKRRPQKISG
Description: PD-seq (MBP pull-down with sequencing); 20 mM Tris-HCl pH 7.5, 100 mM NaCl, 1.5 mM MgCl2, 0.4 uM protein, 0.1 uM dsDNA library, 30 min, room temperature, amylose pull-down; high values mean tight binding. The conditions noted are these: protein: recombinant; tags: His6-MBP; chain copies: 2; dsDNA, one strand shown. The procedure, abridged:
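E. coli-expressed mouse FoxP3 or FoxP1 fragment, N-terminus removed and tagged with His6-MBP, was used at 0.4 µM against 0.1 µM of a Klenow-filled degenerate double-stranded DNA library. After 30 min at room temperature in Tris pH 7.5 buffer with NaCl and MgCl2, complexes were pulled down on amylose resin and washed three times. Binding is pull-down over input reads-per-million enrichment from pooled replicates of the proteinase K-released, PCR-barcoded, Illumina-sequenced DNA.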
Consider “GATGATTGTTCTCCCAGCTGATGAATTCTGTTAGTCGAGTAAACAAATTTTCCTAATCTTTCTGTTCAAGCGCCATCTAC”, for which the binding signal is 1.29 RPM ratio (pull-down/input).

Take “GATGATTGTTCTCCCAGCTGATGAATTTGTGTATTCGAGTAAACAAATTTTCCTAATCTTTCTGTTCAAGCGCCATCTAC”: the binding signal is 1.98 RPM ratio (pull-down/input).

In the case of “GATGATTGTTCTCCCAGCTGATGAATTACATGGATCGAGTAAACAAATTTTCCTAATCTTTCTGTTCAAGCGCCATCTAC”, the binding signal was 1 RPM ratio (pull-down/input).

As to “GATGATTGTTCTCCCAGCTGATGAATTTTCTAATTCGAGTAAACAAATTTTCCTAATCTTTCTGTTCAAGCGCCATCTAC”, the binding signal was 1.05 RPM ratio (pull-down/input).

Turning to “GATGATTGTTCTCCCAGCTGATGAATTTACAACATCGAGTAAACAAATTTTCCTAATCTTTCTGTTCAAGCGCCATCTAC”, the binding signal is 1.67 RPM ratio (pull-down/input).

As to “GATGATTGTTCTCCCAGCTGATGAATTGTCAACATCGAGTAAACAAATTTTCCTAATCTTTCTGTTCAAGCGCCATCTAC”, the binding signal was 2.76 RPM ratio (pull-down/input).

As for “GATGATTGTTCTCCCAGCTGATGAATTTGTAATTTCGAGTAAACAAATTTTCCTAATCTTTCTGTTCAAGCGCCATCTAC”, the binding signal was 1.31 RPM ratio (pull-down/input).

As for “GATGATTGTTCTCCCAGCTGATGAATTTGTTCTGTCGAGTAAACAAATTTTCCTAATCTTTCTGTTCAAGCGCCATCTAC”, the binding signal was 1.07 RPM ratio (pull-down/input).

Turning to “GATGATTGTTCTCCCAGCTGATGAATTAATTATGTCGAGTAAACAAATTTTCCTAATCTTTCTGTTCAAGCGCCATCTAC”, the binding signal was 1.07 RPM ratio (pull-down/input).

For “GATGATTGTTCTCCCAGCTGATGAATTCCAAGCGTCGAGTAAACAAATTTTCCTAATCTTTCTGTTCAAGCGCCATCTAC”, the binding signal is 0.867 RPM ratio (pull-down/input).

On to “GATGATTGTTCTCCCAGCTGATGAATTTCAAAGTTCGAGTAAACAAATTTTCCTAATCTTTCTGTTCAAGCGCCATCTAC”, for which the binding signal was 0.792 RPM ratio (pull-down/input).

Turning to “GATGATTGTTCTCCCAGCTGATGAATTCACAACATCGAGTAAACAAATTTTCCTAATCTTTCTGTTCAAGCGCCATCTAC”, the binding signal was 2.11 RPM ratio (pull-down/input).

In the case of “GATGATTGTTCTCCCAGCTGATGAATTGTTGTTGTCGAGTAAACAAATTTTCCTAATCTTTCTGTTCAAGCGCCATCTAC”, the binding signal is 3.2 RPM ratio (pull-down/input).

On to “GATGATTGTTCTCCCAGCTGATGAATTTTTGACGTCGAGTAAACAAATTTTCCTAATCTTTCTGTTCAAGCGCCATCTAC”, for which the binding signal was 0.91 RPM ratio (pull-down/input).

Take “GATGATTGTTCTCCCAGCTGATGAATTATGTAATTCGAGTAAACAAATTTTCCTAATCTTTCTGTTCAAGCGCCATCTAC”: the binding signal was 1.31 RPM ratio (pull-down/input).

On to “GATGATTGTTCTCCCAGCTGATGAATTTTATTTTTCGAGTAAACAAATTTTCCTAATCTTTCTGTTCAAGCGCCATCTAC”, for which the binding signal was 1.96 RPM ratio (pull-down/input).

For the sequence “GATGATTGTTCTCCCAGCTGATGAATTTATTGGCTCGAGTAAACAAATTTTCCTAATCTTTCTGTTCAAGCGCCATCTAC”, the binding signal is 1.09 RPM ratio (pull-down/input).

Consider “GATGATTGTTCTCCCAGCTGATGAATTAACGAAGTCGAGTAAACAAATTTTCCTAATCTTTCTGTTCAAGCGCCATCTAC”, for which the binding signal was 0.89 RPM ratio (pull-down/input).

As to “GATGATTGTTCTCCCAGCTGATGAATTGGTGTTTTCGAGTAAACAAATTTTCCTAATCTTTCTGTTCAAGCGCCATCTAC”, the binding signal was 2.65 RPM ratio (pull-down/input).

“GATGATTGTTCTCCCAGCTGATGAATTGTATTATTCGAGTAAACAAATTTTCCTAATCTTTCTGTTCAAGCGCCATCTAC”: the binding signal is 1.67 RPM ratio (pull-down/input).

Consider “GATGATTGTTCTCCCAGCTGATGAATTTGTAATGTCGAGTAAACAAATTTTCCTAATCTTTCTGTTCAAGCGCCATCTAC”, for which the binding signal was 1.26 RPM ratio (pull-down/input).

With “GATGATTGTTCTCCCAGCTGATGAATTTAACTATTCGAGTAAACAAATTTTCCTAATCTTTCTGTTCAAGCGCCATCTAC”, the binding signal is 0.876 RPM ratio (pull-down/input).

In the case of “GATGATTGTTCTCCCAGCTGATGAATTCGATTCTTCGAGTAAACAAATTTTCCTAATCTTTCTGTTCAAGCGCCATCTAC”, the binding signal was 0.855 RPM ratio (pull-down/input).

Turning to “GATGATTGTTCTCCCAGCTGATGAATTAGACATATCGAGTAAACAAATTTTCCTAATCTTTCTGTTCAAGCGCCATCTAC”, the binding signal was 1.06 RPM ratio (pull-down/input).

Turning to “GATGATTGTTCTCCCAGCTGATGAATTACTACTATCGAGTAAACAAATTTTCCTAATCTTTCTGTTCAAGCGCCATCTAC”, the binding signal was 1.24 RPM ratio (pull-down/input).

Regarding “GATGATTGTTCTCCCAGCTGATGAATTTGTGTGTTCGAGTAAACAAATTTTCCTAATCTTTCTGTTCAAGCGCCATCTAC”, the binding signal was 1.59 RPM ratio (pull-down/input).

As to “GATGATTGTTCTCCCAGCTGATGAATTATGGTTTTCGAGTAAACAAATTTTCCTAATCTTTCTGTTCAAGCGCCATCTAC”, the binding signal was 1.24 RPM ratio (pull-down/input).

With “GATGATTGTTCTCCCAGCTGATGAATTCTAATAGTCGAGTAAACAAATTTTCCTAATCTTTCTGTTCAAGCGCCATCTAC”, the binding signal is 0.905 RPM ratio (pull-down/input).

For the sequence “GATGATTGTTCTCCCAGCTGATGAATTAACGCGGTCGAGTAAACAAATTTTCCTAATCTTTCTGTTCAAGCGCCATCTAC”, the binding signal is 0.904 RPM ratio (pull-down/input).

Consider “GATGATTGTTCTCCCAGCTGATGAATTGTTGCTCTCGAGTAAACAAATTTTCCTAATCTTTCTGTTCAAGCGCCATCTAC”, for which the binding signal is 1.39 RPM ratio (pull-down/input).

For the sequence “GATGATTGTTCTCCCAGCTGATGAATTTTCCACTTCGAGTAAACAAATTTTCCTAATCTTTCTGTTCAAGCGCCATCTAC”, the binding signal is 0.903 RPM ratio (pull-down/input).

For “GATGATTGTTCTCCCAGCTGATGAATTTCGCATTTCGAGTAAACAAATTTTCCTAATCTTTCTGTTCAAGCGCCATCTAC”, the binding signal is 1.28 RPM ratio (pull-down/input).
